For ten compounds, growth results are on record in PubChem BioAssay (NCI).

What all share (test): NCI-60 one-dose screen, 48 h (100 = growth as untreated, 0 = no growth, -100 = all killed)
Common to all, as to conditions: 10 µM

In assay [1] the test system is HCT-15 colon.
The subject of assay [2] is HT29 colon.
Assay [3] has as its system SNB-75 CNS.
Assay [4] deals with SNB-19 CNS.
The test system of assay [5] is U251 CNS.
Assay [6] has as its system SK-MEL-5 melanoma.
For assay [7], the system named is UACC-62 melanoma.
For assay [8], the system named is LOX IMVI melanoma.
Assay [9] has as its system SK-MEL-28 melanoma.
Assay [10] concerns PC-3 prostate.

This is part of a sample that, as a whole, favours compounds with a hit. Of some 83,000 tested, about 20% had one in any assay.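 Assay: single dose, 48 h. Readout: percent growth (0 = no net growth; negative = cell death). Active: <10.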 A number with no mark means an inactive call. Calls of active or inactive are those of the source.

With `COC1OC(COS(=O)OC)C(O)C(O)C1OS(=O)OC` (stereo not given), the growth was 96.5% in assay [1]; 103% in assay [2]; 105% in assay [3]; 103% in [4]; 99.3% in assay [5]; 104% in assay [6]. The growth in [7] is 107%; in assay [8], 100%; in assay [9] it was 110%.
For `CCn1cc(CNc2ccc(C(=O)Nc3ccc4ccccc4c3)cc2)c(C)n1`, the growth was 55.8% in assay [1]; 75.7% in [2]; 71.8% in assay [3]; 77.6% in assay [4]; 84.5% in assay [5]; -31.5% (active) in assay [6]. Besides, the growth was 60% in [7], 62.5% in assay [8] and 77.8% in [9].
For the compound `Cc1n[nH]c(C)c1N=Nc1cccc2c1C(=O)c1ccccc1C2=O`, the growth in assay [1] is 78.4%; in [2], 96.8%; in assay [3] it was 95.1%; in assay [4], 93.1%; in assay [5] it was 92.4%; in assay [6] it was 93.1%. The growth in assay [7] is 89.5%; in [8], 69.8%; in assay [9] it was 113%.
As to `COCCn1cc(-c2nc(-c3cccnc3)cs2)c2cc(F)ccc21`, the growth in assay [1] was 76.4%; in [2], 72.3%; in assay [3], 94.4%; in assay [4], 97.3%; in assay [5], 90.2%; in [6], 82.9%. For the same compound, the growth in assay [7] was 89.2%; in assay [8], 90.7%; in [9], 97.2%.
Turning to `Cc1cc(SC#N)cc(C(C)(C)C)c1O`, the growth in [1] was 103%; in assay [2], 91.4%; in assay [3] it was 92.4%; in [4] it was 113%; in [5] it was 91.4%; in assay [10], 66.8%. The growth in assay [6] is 101%; in assay [8], 100%; in assay [9], 105%.
As for `COc1cc2c3c(n(C4CCN(C)CC4)c(=O)c2cc1OC)-c1cc2c(cc1C3=O)OCO2`, the growth in [1] was 71.5%; in assay [2], 39.7%; in assay [3], 60.1%; in assay [4], 59.6%; in assay [5], 35.5%; in [6] it was 57.7%. Moreover, the values for the growth in assay [7], in assay [8] and in assay [9] were -25.6% (active), 8.68% (active) and 107%, respectively.
Turning to `COc1ccc(C(=O)c2cc3c(OC)c(OC)c(OC)cc3[nH]2)cc1`, the growth was 36.1% in assay [1]; 14.2% in assay [2]; 51.9% in [3]; 71.9% in [4]; 59.8% in [5]; 36.9% in assay [6]. The growth in [7] is 36.7%; in [8], 56.3%; in [9], 65.2%.
For `COc1cc2c3c(n(C4CCNCC4)c(=O)c2cc1OC)-c1cc2c(cc1C3=O)OCO2`, the growth in assay [1] is -73.8% (active); in [2], -58.3% (active); in [3], -61.7% (active); in assay [4], -54.8% (active); in [5], -64.3% (active); in assay [6] it was -89.3% (active). The growth in assay [7] is -76.6% (active); in assay [8] it was -73.1% (active); in [9], -5.66% (active).
Consider `CCN(CC)CCOC(=O)c1cc(OCc2ccccc2)c(OCc2ccccc2)c(OCc2ccccc2)c1`, for which the growth in assay [1] was 13.1%; in [2] it was 7.14% (active); in assay [3], 72.1%; in [4], 56.9%; in assay [5] it was 18.3%; in assay [10] it was 49.6%. Moreover, the growth is 63.3% in assay [6], -16.9% (active) in assay [8] and 63.2% in assay [9].
For the compound `CC(C)C1=C(O)C2=C(C(=O)C1=O)[C@@]1(C)CCCC(C)(C)[C@@H]1CC2`, the growth in [1] is 44.2%; in assay [2], 99%; in [3], 78.5%; in assay [4], 53.4%; in assay [5] it was 50%; in assay [6] it was 70.1%. The growth is 80% in assay [7], 56.9% in assay [8] and 73.4% in [9].
